Experimental data from PubChem BioAssay AID720580 (National Center for Advancing Translational Sciences (NCATS), 2013).
Screen size: about 330,000 compounds; about 1,500 (0.45%) were called active. Another 6% or so got no clear call; they are omitted. The sample as a whole holds a higher share of actives than the screen did. Values without a mark were called inactive. Calls follow the shape of the full dose curve; tested in A549 cells.

experiment: qHTS for Stage-Specific Inhibitors of Vaccinia Orthopoxvirus: Venus Reporter Primary qHTS; details: Vaccinia virus Venus reporter expression, fluorescence; series mostly up to 36.5 µM; activity change, negative = inhibition: at the top concentration; also: nearly all actives have a fitted effect of over 30% in size
% is scaled to controls: 0 for no effect and ±100 for the full control effect; potency is read from the fitted curve at half-maximal effect.

| Compound | activity change, negative = inhibition | Potency |
| --- | --- | --- |
| CC=CCn1c(SCCCc2ccccc2)nc2c1c(=O)[nH]c(=O)n2C | -14.7% | – |
| O=C(Nc1ccccc1)c1ccc2c(c1)OCCCO2 | -17.9% | – |
| CCCCCc1c(-c2cccc(Br)c2)ncn1CCc1ccccc1OC | 0.147% | – |
| COc1ccc(S(=O)(=O)N2CCCCC2c2cc(C(=O)NCc3ccc(F)cc3)no2)cc1 (configuration not stated) | -10.1% | – |
| COc1ccc(C(=O)C(OP(=O)(OC)OC)c2ccccc2OC)cc1 (configuration not stated) | -6.83% | – |
| O=C(Nc1ccccc1)c1ccccc1OCc1ccccc1 | -6.03% | – |
| COC(=O)Cc1ccc(OC2(C)CCN(Cc3ccc4c(c3)OCCO4)C2)cc1 (configuration not stated) | -6.83% | – |
| CC(=O)c1ccc(-c2cnc3c(NC=O)cc(-c4cccc(NS(C)(=O)=O)c4)cn23)cc1 | – | 11.2 µM (active) |
| OCCCNc1nccc(-c2cc(Nc3cccc(Cl)c3)ncn2)n1 | – | 0.891 µM (active) |
| CC[C@H]1CN2CCc3cc(OC)c(OC)cc3[C@@H]2C[C@@H]1C[C@H]1NCCc2cc(OC)c(OC)cc21 | – | 0.562 µM (active) |
| CC(C)(C)NC(=O)C(CCc1ccccc1)n1c(=O)c(-c2ccccc2)nc2ccccc21 (configuration not stated) | -12% | – |
| COc1ccc(NC(=O)C2Cc3c(-c4ccc5c(c4)OCO5)ccnc3O2)cn1 (configuration not stated) | -22.3% | – |
| COc1ccc(-c2c(C)cc3oc(=O)cc(-c4ccccc4)c3c2C)cc1OC | -14.3% | – |
| Cc1cc(Br)cn2c(Cc3ccccc3C(F)(F)F)c(C3CCCCC3)nc12 | -2.66% | – |
| Cc1ccc(NC(=S)NC(=O)c2ccc(-c3ccccc3)cc2)cc1 | -10.3% | – |
| COc1ccc(S(=O)(=O)N[C@@H]2C=C[C@@H](CC(=O)N3CCc4ccccc4C3)O[C@@H]2CO)cc1 | -15.7% | – |
| CN1CC[C@H](c2c(O)cc(O)c3c(=O)cc(-c4ccccc4Cl)oc23)[C@H](O)C1 | – | 0.0794 µM (active) |
| Cc1ccc(C)c(S(=O)(=O)n2nc(C)c(S(=O)(=O)N3CCC(C)CC3)c2C)c1 | 3.55% | – |
| COc1ccc(Br)c(Cn2c(C)c(C(=O)NCc3cccs3)sc2=O)c1 | -4.37% | – |
| C=CC[C@@H](CC(=O)N[C@H](CO)Cc1ccccc1)C(=O)N[C@H](C)COC(=O)[C@@H](CC=C)Cc1ccc(F)cc1 | -16.5% | – |
| CCOC(=O)N(C)c1c(CC)nc2c(OCc3ccccc3C(=O)OC)cccn12 | -5.36% | – |
| COC1C(O)C(C)OC(OC2CCC3(C=O)C(CCC4C3CCC3(C)C(C5=CC(=O)OC5)CCC43O)C2)C1O (configuration not stated) | – | 0.1 µM (active) |
| CNC(=O)c1cccc2nc3ccccc3nc12 | – | 6.31 µM (active) |
| CCOC(=O)c1cc2cc(OC)ccc2n1C1CCN(C)CC1 | -26.8% | – |
| O=c1c2ccccc2[nH]c(=S)n1-c1cccc(Cl)c1 | -16.2% | – |
| C#CCOCCOCCOCCNc1nc(N2CCN(C(=O)CCCCCCCCCCNC(=O)Cn3cc(CCCCCN)nn3)CC2)nc(N2CCN(C(=O)CCCCCCCCCCNC(=O)[C@H](CO)n3cc(CCCSC)nn3)CC2)n1 | – | 10 µM (active) |

| Compound | activity change, negative = inhibition | Potency |
| --- | --- | --- |
| CC(C)Sc1nc(N)nc2c1ncn2C1OC(CO)C(O)C1O (configuration not stated) | 2.2% | – |
| CCOc1cc(N2CCOCC2)c(OCC)cc1NC(=O)c1cc(C)nc2ccccc12 | -7.77% | – |
| CCOC(=O)C1=CC[C@@H](c2ccccc2)N(S(=O)(=O)c2ccc(C)cc2)[C@H]1c1ccc(CC)cc1 | 2.38% | – |
| COC(=O)c1ccc(COc2ccc(/C=N/NC(=O)C(=O)Nc3ccc(OC)cc3)cc2OC)o1 | 4.27% [at 7.34 µM] | – |
| Nc1nc2c(Br)ccc(Br)c2cc1C(=O)NCCc1ccccc1 | -9.13% | – |
| CC1(C(=O)NCC2CCOCC2)Cc2c(-c3cccc(C(N)=O)c3)ccnc2O1 (configuration not stated) | -7.77% | – |
| CC(=O)Nc1cccc(-c2cc(NC(C)=O)c3ncc(-c4ccccc4)n3c2)c1 | -4.03% | – |
| CC1=C(C(=O)N(C(C)C)C(C)C)CC(CC(=O)NCCCCc2ccccc2)C(=O)N1CCC1=CCCCC1 (configuration not stated) | -14.9% | – |
| CCOC1=C2[C@@H](CN(S(=O)(=O)c3ccc(C)cc3)[C@H]2c2ccccc2F)[C@H]2C(=O)N(Cc3ccccc3)C(=O)[C@H]2C1 | -12.5% | – |
| C/C(=N\NC(=O)Cc1ccc(Cl)cc1)c1ccccn1 | – | 6.31 µM (active) |
| COC1CC(OC2CC[C@@]3(C=O)C4CC[C@]5(C)C(C6=CC(=O)OC6)CC[C@@]5(O)C4CC[C@]3(O)C2)OC(C)C1O (some centres not stated) | – | 0.282 µM (active) |
| Cc1ccc(-c2nc3c(C)cc(Br)cn3c2Cc2ccccc2)cc1 | -17% | – |
| CCOc1ccc(S(=O)(=O)Nc2ccc(OC)nc2)cc1 | -12.8% | – |
| COc1ccc(C(C(=O)Nc2c(C)cccc2C)N2CCN(c3ccc(C)cc3)CC2)cc1 (configuration not stated) | -3.04% | – |
| O=C(NCc1ccccc1)C(c1ccc(F)cc1)N1CCN(C(=O)C2CCCO2)CC1 (configuration not stated) | -11.6% | – |
| CCC(C(=O)NC(C)(C)C)n1c(-c2ccccc2)nc2ccccc21 (configuration not stated) | -3.62% | – |
| CCCc1ccc(C(O)c2ncc(-c3cccc(OC)c3)[nH]2)cc1 (configuration not stated) | -7.29% | – |
| COc1ccc(-c2c(C)cc3oc(=O)cc(-c4ccccc4)c3c2C)cc1F | -20.5% | – |
| CCN(CC)c1ccc(/C=C/c2c(C)cnc3ccc(C)cc23)cc1 | -14.2% | – |
| O=[N+]([O-])c1ccc(/C=C/c2ccc3cccnc3c2)cc1 | -27.2% | – |
| C/C(=N\NC(=O)Cc1ccc(Br)cc1)c1cccnc1 | -10.3% | – |
| C=CC[C@@H](CC(=O)N[C@H](CO)Cc1ccccc1)C(=O)N[C@@H](COC(=O)[C@@H](CC=C)Cc1ccc(F)cc1)Cc1c[nH]c2ccccc12 | -9.16% | – |
| CC(C)(C)CC(C)(C)NCC(O)COCCOc1ccc(Br)cc1 (configuration not stated) | – | 10 µM (active) |
| CCc1nc2c(OCc3ccc(F)c(F)c3)cccn2c1N(C)C(=O)c1ccco1 | 3.62% | – |
| CN(C(=N)N)c1ccc(/C=C2\C=Cc3ccccc32)cc1 | -17.4% | – |
| Cn1c(=O)[nH]c(=O)c2c1nc(N1CCN(CCO)CC1)n2CCSc1nc2ccccc2s1 | -9.09% | – |
